FLuc modulator – inhibits or activates purified firefly luciferase, miR-21 counter-screen; purified FLuc, Km substrates, luminescence inhibition; Potency, µM (highest dose often 57.5 µM), for the others: top-dose activity change, negative = inhibition, usual class: inhibitors; actives 6.9% (n = 360,000);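 also: plate controls were vehicle for no effect and reference inhibitor for full effect; nearly all actives have a fitted effect of over 55% in size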
Target sequence (P08659 whole entry, looked up): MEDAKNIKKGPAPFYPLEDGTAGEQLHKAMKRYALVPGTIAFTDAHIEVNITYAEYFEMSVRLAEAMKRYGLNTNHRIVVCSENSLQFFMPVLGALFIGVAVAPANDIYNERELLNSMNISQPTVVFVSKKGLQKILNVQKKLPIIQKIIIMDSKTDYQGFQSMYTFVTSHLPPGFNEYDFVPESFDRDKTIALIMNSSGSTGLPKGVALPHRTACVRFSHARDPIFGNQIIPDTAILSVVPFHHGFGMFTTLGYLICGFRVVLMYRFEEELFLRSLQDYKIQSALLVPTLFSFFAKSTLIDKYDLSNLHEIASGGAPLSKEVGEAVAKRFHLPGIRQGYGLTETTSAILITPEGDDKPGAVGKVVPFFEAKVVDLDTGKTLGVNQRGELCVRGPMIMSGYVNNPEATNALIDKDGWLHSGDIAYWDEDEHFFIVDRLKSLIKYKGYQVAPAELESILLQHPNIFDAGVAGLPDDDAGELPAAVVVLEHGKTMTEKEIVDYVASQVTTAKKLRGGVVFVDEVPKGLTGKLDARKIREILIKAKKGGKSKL
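Purified P. pyralis luciferase, 10 nM final, with Km-level 10 uM D-luciferin and 10 uM ATP in 50 mM Tris acetate pH 7.5, 10 mM Mg acetate, 0.01% Tween-20, 0.05% BSA; 6-point qHTS titration about 60 µM downward; luminescence read.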
Rab9 prom act – activators of Rab9 promoter; actives 2.8% (n = 320,000); Huh7 Rab9 promoter-luciferase reporter, luminescence, 24 h; AID 485297; Potency, µM (titrated, usually from 9.22 µM), for inactives: top-dose activation, negative = inhibition, most hits filed as activators; also: % of control where 0% means no effect; nearly all actives have a fitted effect of over 60% in size
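Steps: seed 1500 Huh7 Rab9-luc cells per well, rest 2 h at 37 °C; add compound in DMSO; incubate 24 h; add luciferase reagent, 10 min ambient; read luminescence.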
SMN2 splice up – enhancers of SMN2 splice variant expression; HEK293 SMN2-luciferase splicing reporter, luminescence, 30-36 h; Potency, µM (highest dose often 46.1 µM), inactives show at the highest dose activity change, positive = activation, usual class: activators; actives 2.8% (n = 210,000); also: % of control where 0% means no effect; nearly all actives have a fitted effect of over 55% in size
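HEK293 cells carry an SMN2 minigene-luciferase reporter in which exon 7 inclusion puts luciferase in frame. Cells were seeded at 2000 cells/well, attached for 10-12 hours, then exposed to compounds for 30-36 hours at 37C before ONE-Glo luminescence.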
Luc counter – Kinase-Glo luciferase inhibition (counter-screen); actives 0.28% (n = 200,000); Potency, µM (series often up to 38.3 µM), without a hit: at the highest dose activity change, negative = inhibition, most hits filed as inhibitors; Kinase-Glo luciferase, ATP luminescence, 8 min; also: % is scaled to controls: 0 for no effect and ±100 for the full control effect; nearly all actives have a fitted effect of over 60% in size
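Substrate mix (final 50 mM imidazole pH 7.2, 50 mM KCl, 7 mM MgCl2, 10 uM ATP, 0.01% Tween 20, 0.05% BSA) plus pin-tool compound, then Kinase-Glo detection mix; 8 min ambient, luminescence read.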
NPC1 promoter act – NPC1 promoter activation; Potency, µM (top dose mostly 9.22 µM), for the others: top-dose activation, hits mostly activators; AID 485313; Huh7 NPC1 promoter luciferase reporter, 24 h; actives 2.4% (n = 320,000); also: % of control where 0% means no effect; nearly all actives have a fitted effect of over 60% in size
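Cells: Huh7 expressing luciferase under the NPC1 promoter, 1500/well. Seeded 2 h, compound added, incubated 24 h at 37 °C. Luciferase reagent, 10 min ambient, then luminescence.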
ELG1 genotoxic – induces genotoxicity in HEK293T cells with luciferase-tagged ELG1 | HEK293T ELG1-luciferase reporter, luminescence, 16 h | Potency, µM (titrated, usually from 46 µM), inactives show at the top dose activity change, positive = activation, most hits filed as activators | actives 1.3% (n = 330,000); also: % of control where 0% means no effect; nearly all actives have a fitted effect of over 60% in size
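16 hr compound incubation (37 °C, 5% CO2) of HEK293T cells carrying luciferase-tagged ELG1; luciferase then measured by ONE-Glo luminescence after 30 min at RT.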
* hit, by the source's call; ? = inconclusive; . = no result given. Only some compounds are listed: those with a hit (about 7.5% of all), similar ones and a draw of the others. Calls follow the shape of the dose curve; as a rule, active = well fitted curve in the direction sought with a large enough effect; inconclusive = small, poorly fitted or top-dose-only effect, or another doubt; inactive = no such curve, though single readings can be large; an effect the other way counts as inactive or inconclusive. Potency is read from the fitted curve at half-maximal effect.

SMILES	FLuc modulator	Rab9 prom act	SMN2 splice up	Luc counter	NPC1 promoter act	ELG1 genotoxic
O=C(Nc1nnc(SCc2ccccc2)s1)c1cc2c(s1)CCCC2	?	20%	-35%	-4%	10%	?
O=C(O)c1[nH]c2ccccc2c1C=NCc1ccccc1Cl	-15%	2%	2%	-2%	-18%	-5%
COC(=O)C(C)Oc1ccc(-c2nccc(-c3ccc(F)cc3)n2)cc1 (stereo not drawn)	15µM*	0%	.	.	7%	4%
Cc1cccc(C2Nc3cccc4cccc(c34)N2)c1	21µM*	11%	.	.	?	0%
Cc1csc(NC(=O)c2nc3nccc(C)n3n2)n1	?	?	14%	-5%	?	?
CC(C)(C)c1ccc(OCc2nc3ccccc3n2CCOc2ccccc2)cc1	-5%	.	-35%	.	.	.
O=C1/C(=C\c2ccc(O)c(O)c2)N=C2CCCCCN12	19µM*	-2%	.	.	-6%	?
CCOC(=O)Cc1csc(/N=C/c2c(O)n(-c3ccccc3C(F)(F)F)c(=O)c3ccccc23)n1	11µM*	-2%	-10%	5%	-2%	-6%
O=C(Nc1ccon1)c1sc2cc(F)ccc2c1Cl	?	2.5µM*	22µM*	1%	3.2µM*	?
Cc1cc(CNC(=O)c2cc(-c3ccccc3)nc3ccccc23)nn1C	?	-10%	6%	-2%	0%	-12%
O=C(Cn1nnc(-c2ccccc2)n1)OCc1ccccc1	?	0%	-3%	-6%	2%	-1%
CCOc1ccc(S(=O)(=O)N2CCN(c3ccccc3OC)CC2)c2cccnc12	5%	3%	-16%	-2%	0%	-2%
